Here are results for 13 compounds from PubChem BioAssay (NCI).

The structures appear in SMILES notation. The panel holds about 83,000 compounds, 20% with a hit somewhere; the sample as a whole holds those more often.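 How to read the values: 0–100, growth inhibition (40 = 60% inhibited); 0, no net growth; -100 to 0, cell death (-40 = 40% of starting cells died; -100 = all dead).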 Values without a mark were called inactive. Activity calls are given as the source filed them. Rule for the calls: active = growth percent below 10; inactive = the rest.

Among the test systems are SR leukemia; RPMI-8226 leukemia; OVCAR-8 ovarian; OVCAR-5 ovarian; OVCAR-4 ovarian; SK-OV-3 ovarian; IGROV1 ovarian; OVCAR-3 ovarian; HS 578T breast; NCI/ADR-RES ovarian.
Holding throughout (test): NCI-60 one-dose screen, 48 h (100 = growth as untreated, 0 = no growth, -100 = all killed)
Common to all, as to details: 10 µM

`C=C1CCC2C3(C)COC(c4c(F)cccc4F)OC3CCC2(C)C1C/C=C1/C(=O)OCC1O` (stereo not given): the growth with SR leukemia was 14.8%; in the test on RPMI-8226 leukemia, 15.3%; with OVCAR-8 ovarian it was -42.5% (active); with OVCAR-5 ovarian it was -10% (active); in the test on OVCAR-4 ovarian, 12.4%; in the test on SK-OV-3 ovarian, 54.7%. The growth in the test with IGROV1 ovarian was -26.7% (active); in the test with OVCAR-3 ovarian, -67.9% (active); in the test on HS 578T breast it was 17.5%; in the test with NCI/ADR-RES ovarian, -15.1% (active).

For `CC(=O)NS(=O)(=O)c1ccc(NC(=O)CSC2=NC(c3ccccc3)C(C(C)=O)=C(C)N2)cc1` (stereo not given), the growth in the test with SR leukemia was 101%; in the test on RPMI-8226 leukemia, 96%; in the test with OVCAR-8 ovarian it was 115%; in the test with OVCAR-5 ovarian it was 104%; in the test with OVCAR-4 ovarian, 113%; in the test with SK-OV-3 ovarian, 100%. Moreover, the growth with IGROV1 ovarian is 108%; in the test with OVCAR-3 ovarian, 133%; in the test on HS 578T breast, 107%; with NCI/ADR-RES ovarian, 99.6%.

In the case of `COc1cc(/C=N/NC(=O)c2ccc3nc(-c4ccc(Cl)cc4)[nH]c3c2)cc(OC)c1OC`, the growth in the test on SR leukemia was -6.5% (active); in the test with RPMI-8226 leukemia it was -23.9% (active); in the test on OVCAR-8 ovarian it was -62.7% (active); with OVCAR-5 ovarian, 62.6%; with OVCAR-4 ovarian it was -51.6% (active); in the test on SK-OV-3 ovarian, -25% (active). The growth with IGROV1 ovarian is 7.62% (active); in the test on OVCAR-3 ovarian, -90% (active); with HS 578T breast it was -52.1% (active); with NCI/ADR-RES ovarian, 75.7%.

Consider `COc1cc2c(cc1OC)/C(=C\c1sc(Nc3ccc(O)cc3)nc1O)C(C(=O)O)=N2`, for which the growth with SR leukemia was 17%; with RPMI-8226 leukemia, 16.1%; in the test on OVCAR-8 ovarian, 22.8%; with OVCAR-5 ovarian, 34.6%; in the test on OVCAR-4 ovarian it was 54%; in the test with SK-OV-3 ovarian, 47.3%. In addition, the growth is 34.3% in the test with IGROV1 ovarian, 3.64% (active) with OVCAR-3 ovarian, 31% with HS 578T breast and 85.4% with NCI/ADR-RES ovarian.

As for `CC(=O)Nc1ccc(-n2cnc3cc(-c4ccc(NS(C)(=O)=O)cc4)ccc32)cc1`, the growth in the test with SR leukemia is 21.8%; with RPMI-8226 leukemia it was 55.8%; in the test on OVCAR-8 ovarian, 66.9%; in the test with OVCAR-5 ovarian, 79.3%; in the test with OVCAR-4 ovarian it was 60%; in the test on SK-OV-3 ovarian, 87.9%. For the same compound, the growth is 36.4% in the test on IGROV1 ovarian, 63.1% in the test on OVCAR-3 ovarian, 57.9% in the test on HS 578T breast and 70.5% in the test on NCI/ADR-RES ovarian.

Regarding `O/N=C(\CSc1nnc(-c2c[nH]c3ccccc23)n1-c1ccccc1)c1ccc(Br)cc1`, the growth was 1.29% (active) in the test with SR leukemia; -13.1% (active) in the test on RPMI-8226 leukemia; -41.7% (active) with OVCAR-8 ovarian; -82.5% (active) with OVCAR-5 ovarian; -83.4% (active) in the test with OVCAR-4 ovarian; -50.2% (active) in the test on SK-OV-3 ovarian. The growth in the test on IGROV1 ovarian was -65.4% (active); in the test with OVCAR-3 ovarian, 0.699% (active); with HS 578T breast it was -39.4% (active); in the test on NCI/ADR-RES ovarian, -73.9% (active).

Turning to `C/C(=N\N=C\c1ccc(N(C)C)cc1)c1ccc2c(c1)Nc1ccccc1S2`, the growth was 50% with SR leukemia; 48.5% in the test with RPMI-8226 leukemia; 38.5% with OVCAR-8 ovarian; 57.4% with OVCAR-5 ovarian; 17.4% in the test with OVCAR-4 ovarian; 87.8% in the test with SK-OV-3 ovarian. For the same compound, the growth in the test with IGROV1 ovarian was 68.9%; in the test with OVCAR-3 ovarian it was 44.5%; with HS 578T breast, 18.7%; in the test with NCI/ADR-RES ovarian, 26.6%.

Take `Cc1cc2nc3c4ccccc4n(CCO)c3nc2cc1C`: the growth in the test on SR leukemia was 27.2%; in the test on RPMI-8226 leukemia, 93%; in the test on OVCAR-8 ovarian it was 72.7%; with OVCAR-5 ovarian, 103%; with OVCAR-4 ovarian, -43.7% (active); with SK-OV-3 ovarian, 81.7%. Moreover, the growth was 58.4% with IGROV1 ovarian, 78.7% with OVCAR-3 ovarian, 48.3% in the test with HS 578T breast and 62.3% in the test on NCI/ADR-RES ovarian.

Turning to `O=C(CSc1nnc(-c2c[nH]c3ccccc23)n1-c1ccccc1)Nc1ccc(C(=O)/C=C/c2ccc(Br)cc2)cc1`, the growth was 72.3% with SR leukemia; 7.63% (active) in the test on RPMI-8226 leukemia; 95.6% with OVCAR-8 ovarian; 93.3% in the test with OVCAR-5 ovarian; 91.2% in the test on OVCAR-4 ovarian; 88.3% with SK-OV-3 ovarian. The growth is 80.5% in the test with IGROV1 ovarian, 81% with OVCAR-3 ovarian, 82.2% in the test on HS 578T breast and 94.9% in the test on NCI/ADR-RES ovarian.

`O=C(CNc1nc(-c2ccccc2)cs1)Nc1cccc(Cl)c1`: the growth in the test with SR leukemia is -15% (active); in the test on RPMI-8226 leukemia, 26%; in the test with OVCAR-8 ovarian, 32.1%; in the test on OVCAR-5 ovarian, 40.9%; with OVCAR-4 ovarian, 32.5%; with SK-OV-3 ovarian it was 37.7%. Besides, the growth with IGROV1 ovarian is 29.4%; in the test on OVCAR-3 ovarian, 32.2%; with HS 578T breast it was 32.4%; in the test on NCI/ADR-RES ovarian it was 19.5%.

As for `O=c1[nH]c2ccccc2cc1CSc1ccc(Nc2nccc(-c3ccc4ccccc4c3)n2)cc1`, the growth in the test on SR leukemia is 80.7%; in the test with RPMI-8226 leukemia it was 67.5%; in the test with OVCAR-8 ovarian it was -28% (active); in the test on OVCAR-5 ovarian it was 62.9%; in the test on OVCAR-4 ovarian, -13.6% (active); with SK-OV-3 ovarian it was 116%. Besides, the growth in the test on IGROV1 ovarian was 73.9%; with OVCAR-3 ovarian, 13.1%; with HS 578T breast, 60.6%; in the test with NCI/ADR-RES ovarian, 24.4%.

Take `CCCn1c(=O)c2[nH]c(-c3ccc(OCc4nc5ccc(C)cc5[nH]4)cc3)nc2n(CCC)c1=O`: the growth is 11.6% in the test on SR leukemia; 29.3% in the test on RPMI-8226 leukemia; 17.3% in the test with OVCAR-8 ovarian; 40.6% in the test with OVCAR-5 ovarian; 0.252% (active) with OVCAR-4 ovarian; 4.62% (active) with SK-OV-3 ovarian. Moreover, the growth in the test on IGROV1 ovarian was 37%; in the test with OVCAR-3 ovarian, 18.2%; in the test on HS 578T breast, -12.4% (active); with NCI/ADR-RES ovarian, 31.7%.

For the compound `CCOC(=O)C(Cc1ccccc1)N1C(=O)/C(=C/N2N=C(c3ccc(OC)cc3)CC2c2ccc3ccccc3c2)SC1=S` (stereo not given), the growth was 6.53% (active) in the test on SR leukemia; 4.07% (active) with RPMI-8226 leukemia; 17.1% with OVCAR-8 ovarian; 39.3% with OVCAR-5 ovarian; 35.1% with OVCAR-4 ovarian; 9.93% (active) with SK-OV-3 ovarian. The growth in the test on IGROV1 ovarian is 13%; in the test on OVCAR-3 ovarian it was 15.1%; in the test with HS 578T breast it was 1.03% (active); in the test on NCI/ADR-RES ovarian, 54.1%.
